Source: PubChem BioAssay (Tox21)
Inconclusive results are not listed. The source made the active and inactive calls. Unless noted, the call rests on the fitted dose curve.

What was measured:
[1] = target: Gonadotropin-releasing hormone receptor (Homo sapiens) (UniProt P30968); assay: Human gonadotropin-releasing hormone receptor (GnRHR) small molecule agonists, calcium flux assay in GnRHR-HEK293 cells (AID 1920063); further: nearly all actives have a fitted effect of over 35% in size
Outline: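 Tox21-format agonist screen using human GnRHR-expressing HEK293 cells and a fluorescent calcium dye; kinetic 3-min fluorescence reading after compound addition, 15-point concentration series run in triplicate.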

[2] = G protein-coupled receptor (GPCR) small molecule agonists, calcium flux assay: HEK293 wild type cell line counter screen (AID 1920065)
Outline: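 In this agonist-mode screen, ATP is the positive control and DMSO the vehicle. Cells grow 18 h before a 1 h dye incubation at 37 C; signal is taken at Ex/Em 480/540 over 3 min.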

[3] = p53 small molecule agonists, cell-based qHTS assay with human liver microsomes (AID 1963577);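 further: p53 response element beta-lactamase reporter cells with liver microsomes plus NADPH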
Outline: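 Metabolically competent format: test substances, human liver microsomes and NADPH (both 0.5 mg/mL final) incubated with p53RE-bla cells 16 h at 37 C. Beta-lactamase reporter signal then quantified by fluorescence.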

[4] = p53 small molecule agonists, cell-based qHTS assay with rat liver microsomes (AID 1963578)
Outline: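 Each plate received p53RE-bla cells, then compound, then rat liver microsomes and NADPH (both 0.5 mg/mL final). Plates were held 16 h at 37 C, and beta-lactamase activity was detected with LiveBLAzer over 2 h.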

[5] = p53 small molecule agonists, cell-based qHTS assay with human liver microsomes: qHTS cell viability counter screen (AID 1963579); further: nearly all actives have a fitted effect of over 45% in size
Outline: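 Tox21 library compounds, delivered from DMSO stocks, were tested on p53RE-bla cells together with 0.5 mg/mL human liver microsomes and 0.5 mg/mL NADPH (final) over 16 h at 37 C; CellTiter-Glo luminescence served as the cytotoxicity measure.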

[6] = p53 small molecule agonists, cell-based qHTS assay with rat liver microsomes: qHTS cell viability counter screen (AID 1963580); further: nearly all actives have a fitted effect of over 45% in size
Outline: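 HCT-116 p53RE-bla, 4,000 cells/well, 5 h pre-incubation; cpd + rat liver microsomes 0.5 mg/mL + NADPH 0.5 mg/mL (final); 16 h, 37 C; CellTiter-Glo, 30 min RT; luminescence.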

[7] = p53 small molecule agonists, cell-based qHTS assay (AID 1963582; active means well fitted activation curve with a large enough effect in the signal ratio in the repeat runs, not every such curve was filed as active; the % refers to the signal ratio)
Outline: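 Agonist activity was scored from beta-lactamase FRET fluorescence in p53RE-bla cells treated 16 h at 37 C with compounds in DMSO, substrate incubation being 2 h at room temperature.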

[8] = target: 5-hydroxytryptamine receptor 2A (Homo sapiens) (UniProt P28223); assay: 5-hydroxytryptamine receptor 2A (HTR2A) small molecule antagonists, cell-based qHTS assay (AID 1963586); further: nearly all actives have a fitted effect of over 45% in size
Sequence of 5-hydroxytryptamine receptor 2A (Homo sapiens) (P28223 whole entry, looked up): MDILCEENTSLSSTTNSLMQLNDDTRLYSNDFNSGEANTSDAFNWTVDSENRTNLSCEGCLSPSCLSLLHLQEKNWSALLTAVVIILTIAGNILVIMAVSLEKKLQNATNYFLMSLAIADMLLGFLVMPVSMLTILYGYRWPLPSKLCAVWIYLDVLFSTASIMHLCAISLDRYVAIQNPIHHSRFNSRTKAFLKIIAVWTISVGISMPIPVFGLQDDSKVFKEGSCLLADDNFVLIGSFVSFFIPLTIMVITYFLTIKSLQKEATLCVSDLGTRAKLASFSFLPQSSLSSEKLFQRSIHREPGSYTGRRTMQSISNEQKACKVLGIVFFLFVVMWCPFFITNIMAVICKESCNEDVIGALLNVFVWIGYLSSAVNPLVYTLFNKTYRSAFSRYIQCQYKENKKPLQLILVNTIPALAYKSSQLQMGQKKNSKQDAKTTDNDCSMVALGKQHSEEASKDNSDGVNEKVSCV
Outline: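 Antagonist-mode intracellular calcium assay: DOI (4 nM) added after 5 min compound pre-incubation at room temperature to dye-loaded HTR2A-CHO cells. Fluorescence followed for 3 min, sampled every second.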

[9] = target: 5-hydroxytryptamine receptor 2A (Homo sapiens) (UniProt P28223); assay: 5-hydroxytryptamine receptor 2A (HTR2A) small molecule agonists, cell-based qHTS assay (AID 1963587); further: nearly all actives have a fitted effect of over 30% in size
Outline: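 Kinetic calcium-flux fluorescence (2 min, 1 sec intervals) after compound addition in agonist mode. HTR2A-CHO cells were cultured 18 h, then dye-loaded 1 h at 37 C.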

[10] = target: Muscarinic acetylcholine receptor M1 (Homo sapiens) (UniProt P11229); assay: Cholinergic receptor muscarinic 1 (CHRM1) small molecule antagonists, cell-based qHTS assay (AID 1963588); further: nearly all actives have a fitted effect of over 40% in size
Sequence of Muscarinic acetylcholine receptor M1 (Homo sapiens) (P11229 whole entry, looked up): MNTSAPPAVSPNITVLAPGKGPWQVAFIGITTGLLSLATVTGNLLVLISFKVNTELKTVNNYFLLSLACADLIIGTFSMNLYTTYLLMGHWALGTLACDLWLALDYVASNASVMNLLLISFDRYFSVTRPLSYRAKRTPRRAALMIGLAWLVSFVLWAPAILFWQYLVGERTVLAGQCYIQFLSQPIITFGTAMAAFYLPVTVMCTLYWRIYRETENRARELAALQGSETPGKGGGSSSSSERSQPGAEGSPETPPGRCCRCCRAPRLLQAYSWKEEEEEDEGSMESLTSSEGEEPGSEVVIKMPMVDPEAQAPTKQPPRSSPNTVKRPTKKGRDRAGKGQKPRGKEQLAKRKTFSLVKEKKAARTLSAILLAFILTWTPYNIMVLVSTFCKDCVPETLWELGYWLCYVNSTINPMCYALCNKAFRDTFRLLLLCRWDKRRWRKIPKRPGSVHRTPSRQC
Outline: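 CHRM1-CHO calcium-flux assay, antagonist mode. Cells were seeded 18 h, dye-loaded 1 h at 37 C and given compound for 5 min at RT, then acetylcholine was added at 50nM. FDSS fluorescence was read 3 min; 15 concentrations, three runs.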

[11] = target: Muscarinic acetylcholine receptor M1 (Homo sapiens) (UniProt P11229); assay: Cholinergic receptor muscarinic 1 (CHRM1) small molecule agonists, cell-based qHTS assay (AID 1963589); further: nearly all actives have a fitted effect of over 35% in size
Outline: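 Stable CHRM1-CHO cells (human receptor) were incubated 18 h, dye-loaded for 1 h at 37 C and exposed to test compounds for agonist activity, with calcium-dependent fluorescence followed kinetically.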

[12] = cAMP Responsive Elements (CRE) small molecule agonists, cell-based qHTS assay (AID 1963590)
Outline: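 FRET-based beta-lactamase readout (LiveBLAzer B/G, 2 h RT) quantified CRE activation in HEK 293T CRE-bla cells after 3 h treatment with DMSO-dissolved compounds.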

[13] = target: Beta-2 adrenergic receptor (Homo sapiens) (UniProt P07550); assay: Adrenergic beta2 receptor (ADRB2) small molecule antagonists, cell-based qHTS assay (AID 1963592); further: series mostly up to about 92 µM; nearly all actives have a fitted effect of over 50% in size
Sequence of Beta-2 adrenergic receptor (Homo sapiens) (P07550 whole entry, looked up): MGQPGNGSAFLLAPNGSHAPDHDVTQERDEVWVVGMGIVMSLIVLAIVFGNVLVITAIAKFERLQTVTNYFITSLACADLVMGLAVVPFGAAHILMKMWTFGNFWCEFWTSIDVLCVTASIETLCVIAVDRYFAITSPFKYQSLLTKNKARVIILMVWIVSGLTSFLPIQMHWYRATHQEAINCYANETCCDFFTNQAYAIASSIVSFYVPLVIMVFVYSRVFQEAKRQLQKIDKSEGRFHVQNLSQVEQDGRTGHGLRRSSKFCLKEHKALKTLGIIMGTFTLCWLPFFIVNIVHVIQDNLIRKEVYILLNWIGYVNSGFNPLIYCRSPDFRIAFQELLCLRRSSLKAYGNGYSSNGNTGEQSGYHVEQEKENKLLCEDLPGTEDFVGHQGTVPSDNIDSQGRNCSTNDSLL
Outline: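 Cells (CHO, stable ADRB2 overexpression) incubated 18-20hr at 37C; compounds added from DMSO; agonist mix (1nM isoproterenol, 100uM IBMX, 25uM Ro-20-1724) added; 0.5hr RT; d2-cAMP and anti-cAMP-cryptate added; 1hr RT; 665/615 nm read.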

[14] = target: Beta-2 adrenergic receptor (Homo sapiens) (UniProt P07550); assay: Adrenergic beta2 receptor (ADRB2) small molecule agonists, cell-based qHTS assay (AID 1963593);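 further: CHO cells stably overexpressing human ADRB2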
Outline: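 CHO cells stably over-expressing ADRB2 were plated overnight at 37C, then dosed with compounds plus a stimulation mix containing 100uM IBMX and 25uM Ro-20-1724 for 0.5hr at room temperature. cAMP was measured by HTRF competition, 1hr.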

[15] = target: KiSS-1 receptor (Homo sapiens) (UniProt Q969F8); assay: Human kisspeptin (KISS1R) small molecule agonists, calcium flux assay in KISS1R-HEK293 cells (AID 1920064; active means well fitted activation curve with a large enough effect in the repeat runs)
Sequence of KiSS-1 receptor (Homo sapiens) (Q969F8 whole entry, looked up): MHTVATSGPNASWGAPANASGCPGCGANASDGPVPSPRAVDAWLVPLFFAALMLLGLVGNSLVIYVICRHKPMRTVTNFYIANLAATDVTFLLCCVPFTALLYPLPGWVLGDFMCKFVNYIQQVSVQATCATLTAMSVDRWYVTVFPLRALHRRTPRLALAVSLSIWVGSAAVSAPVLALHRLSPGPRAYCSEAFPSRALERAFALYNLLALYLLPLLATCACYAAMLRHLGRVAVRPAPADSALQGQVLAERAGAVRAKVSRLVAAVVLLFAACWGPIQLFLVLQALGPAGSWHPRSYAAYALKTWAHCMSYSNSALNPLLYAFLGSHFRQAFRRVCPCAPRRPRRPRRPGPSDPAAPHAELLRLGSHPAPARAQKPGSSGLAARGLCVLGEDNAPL
Outline: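 Intracellular calcium mobilization in KISS1R-HEK293 cells was recorded by fluorescence (Ex/Em 480/540) for 3 min following compound addition to cells pre-loaded 1 h with calcium dye.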

[16] = p53 small molecule agonists, cell-based qHTS assay: qHTS cell viability counter screen (AID 1963581); further: nearly all actives have a fitted effect of over 45% in size
Outline: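 Compounds are pinned onto HCT-116 p53RE-bla cells and left 16 h at 37 C. Following the reporter FRET read, ATP is quantified by CellTiter-Glo luminescence after 30 min at room temperature.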

[17] = target: D(2) dopamine receptor (Homo sapiens) (UniProt P14416); assay: Dopamine D2 receptor (DRD2) small molecule agonists, cell-based qHTS assay (AID 1963594); further: nearly all actives have a fitted effect of over 35% in size
Sequence of D(2) dopamine receptor (Homo sapiens) (P14416 whole entry, looked up): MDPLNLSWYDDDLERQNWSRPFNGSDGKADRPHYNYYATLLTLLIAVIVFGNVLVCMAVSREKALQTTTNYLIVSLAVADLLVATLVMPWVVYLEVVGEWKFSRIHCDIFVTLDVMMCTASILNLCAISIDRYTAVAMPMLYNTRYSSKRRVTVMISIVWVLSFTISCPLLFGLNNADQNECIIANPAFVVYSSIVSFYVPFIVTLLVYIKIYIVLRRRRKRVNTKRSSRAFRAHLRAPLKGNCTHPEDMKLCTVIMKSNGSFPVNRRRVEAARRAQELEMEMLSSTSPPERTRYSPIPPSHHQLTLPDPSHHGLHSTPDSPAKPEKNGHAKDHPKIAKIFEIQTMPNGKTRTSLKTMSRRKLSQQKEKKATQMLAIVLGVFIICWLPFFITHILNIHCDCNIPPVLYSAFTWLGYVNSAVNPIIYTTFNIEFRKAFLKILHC
Outline: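 cAMP accumulation in DRD2-HEK293 cells measured by HTRF after 1 h detection; compounds added 10 min before NKH477 (200nM […]) forskolin-analogue stimulation, 30 min at room temperature, with Ro20-1724 present at 0.1 mM final.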

[18] = target: D(2) dopamine receptor (Homo sapiens) (UniProt P14416); assay: Dopamine D2 receptor (DRD2) small molecule antagonists, cell-based qHTS assay (AID 1963595; active means well fitted inhibition curve with a large enough effect in the signal ratio in the repeat runs, with a control signal flat; the % refers to the signal ratio)
Outline: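 Stable D2 receptor HEK293 line, 24 h after seeding. Compound preincubated 10 min, then quinpirole (12 nM) with forskolin analogue NKH477 (200 nM), 30 min, room temperature. Detection by time-resolved FRET of cAMP.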

[19] = cAMP Responsive Elements (CRE) small molecule antagonists, cell-based qHTS assay (AID 1963591; active means well fitted inhibition curve with a large enough effect in the signal ratio in the repeat runs, not every such curve was filed as active; the % refers to the signal ratio)
Outline: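 qHTS in CRE-bla HEK 293T cells: compound in DMSO, then 0.25 uM NKH477 (final), 3 h at 37 °C/5% CO2; beta-lactamase FRET read-out after 2 h substrate incubation.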

Measured: Potency

Sequence of Gonadotropin-releasing hormone receptor (Homo sapiens) (P30968 whole entry, looked up): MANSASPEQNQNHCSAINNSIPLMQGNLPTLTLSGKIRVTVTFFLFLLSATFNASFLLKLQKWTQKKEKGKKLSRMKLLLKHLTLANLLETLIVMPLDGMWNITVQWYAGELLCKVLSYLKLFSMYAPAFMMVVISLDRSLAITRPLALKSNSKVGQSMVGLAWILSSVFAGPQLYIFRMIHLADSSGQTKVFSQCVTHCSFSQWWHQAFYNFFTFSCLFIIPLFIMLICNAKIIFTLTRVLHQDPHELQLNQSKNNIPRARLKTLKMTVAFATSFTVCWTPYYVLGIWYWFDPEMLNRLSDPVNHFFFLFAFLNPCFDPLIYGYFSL

CCCC1CCC(=O)O1 (configuration not stated)
not listed: [15] | [16] | [17] | [18] | [19]
inactive: all other assays above

COc1ccc(C(=O)Nc2ccccc2)cc1[N+](=O)[O-]
not listed: [1] | [3] | [8] | [12] | [14] | [19]
inactive: all other assays above

C=COCC1CCC(CO)CC1 (configuration not stated)
not listed: [14] | [15] | [19]
inactive: all other assays above

COc1ccc(-n2nc(CCC(=O)N(C)O)cc2-c2ccc(Cl)cc2)cc1
not listed: [4] | [6] | [10] | [13] | [14]
inactive: all other assays above

CCNC(=O)C1CC(C)CCC1C(C)C (configuration not stated)
not listed: [4] | [5] | [6] | [14] | [15] | [18] | [19]
inactive: all other assays above

CC(C)=CCOC(=O)c1ccccc1
not listed: [3] | [19]
inactive: all other assays above

CC(C)=CC1CC(C)CCO1 (configuration not stated)
not listed: [2] | [6] | [14]
inactive: all other assays above

O=S(=O)(O)c1ccc(Cl)cc1
not listed: [1] | [9] | [11] | [12]
inactive: all other assays above
